# Test results reported in ChEMBL document CHEMBL3988442, “University of Dundee, Small-Polar-MMV Screening Library” (2021).
# For some of these results: Entries with a potency or affinity are not part of this list.
# Assays:
# Set-up in all cases: scale not given: direction of the effect not stated beside the values
# [1] = target: Protein translocase subunit SecA (Escherichia coli (strain K12)) (UniProt P10408); test: Assay to Identify E. coli SecA ATPase Inhibitors; type: functional; details: 30 µM
# Chain of Protein translocase subunit SecA (Escherichia coli (strain K12)) (P10408 whole entry): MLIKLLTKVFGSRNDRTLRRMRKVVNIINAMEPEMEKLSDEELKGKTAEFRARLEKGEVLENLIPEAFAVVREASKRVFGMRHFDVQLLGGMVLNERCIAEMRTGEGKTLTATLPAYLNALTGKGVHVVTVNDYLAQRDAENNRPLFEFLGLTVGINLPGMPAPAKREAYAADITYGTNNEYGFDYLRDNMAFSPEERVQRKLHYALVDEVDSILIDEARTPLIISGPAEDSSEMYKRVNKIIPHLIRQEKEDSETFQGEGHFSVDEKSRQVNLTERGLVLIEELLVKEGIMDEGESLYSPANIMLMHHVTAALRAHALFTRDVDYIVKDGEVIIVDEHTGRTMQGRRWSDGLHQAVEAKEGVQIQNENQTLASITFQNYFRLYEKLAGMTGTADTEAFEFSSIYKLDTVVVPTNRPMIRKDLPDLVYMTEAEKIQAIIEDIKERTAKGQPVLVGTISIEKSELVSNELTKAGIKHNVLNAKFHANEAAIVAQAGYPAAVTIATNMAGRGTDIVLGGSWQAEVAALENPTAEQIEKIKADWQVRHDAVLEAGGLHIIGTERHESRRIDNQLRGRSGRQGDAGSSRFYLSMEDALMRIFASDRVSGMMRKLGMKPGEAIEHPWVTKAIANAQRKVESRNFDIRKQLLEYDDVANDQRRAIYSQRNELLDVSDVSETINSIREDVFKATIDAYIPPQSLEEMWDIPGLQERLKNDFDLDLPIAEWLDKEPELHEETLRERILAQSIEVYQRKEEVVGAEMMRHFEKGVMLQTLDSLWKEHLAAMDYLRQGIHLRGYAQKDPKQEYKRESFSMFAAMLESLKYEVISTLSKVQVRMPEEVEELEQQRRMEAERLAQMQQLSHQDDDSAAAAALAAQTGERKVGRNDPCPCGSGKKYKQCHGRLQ
# [2] = target: T1, Ubiquitin-activating enzyme e1, putative (Leishmania donovani (strain BPK282A1)) (UniProt E9BSI1); test: Leishmania donovani Ubiquitin Activating Enzyme (LdE1); type: functional; details: 30 µM
# T1 sequence (whole entry): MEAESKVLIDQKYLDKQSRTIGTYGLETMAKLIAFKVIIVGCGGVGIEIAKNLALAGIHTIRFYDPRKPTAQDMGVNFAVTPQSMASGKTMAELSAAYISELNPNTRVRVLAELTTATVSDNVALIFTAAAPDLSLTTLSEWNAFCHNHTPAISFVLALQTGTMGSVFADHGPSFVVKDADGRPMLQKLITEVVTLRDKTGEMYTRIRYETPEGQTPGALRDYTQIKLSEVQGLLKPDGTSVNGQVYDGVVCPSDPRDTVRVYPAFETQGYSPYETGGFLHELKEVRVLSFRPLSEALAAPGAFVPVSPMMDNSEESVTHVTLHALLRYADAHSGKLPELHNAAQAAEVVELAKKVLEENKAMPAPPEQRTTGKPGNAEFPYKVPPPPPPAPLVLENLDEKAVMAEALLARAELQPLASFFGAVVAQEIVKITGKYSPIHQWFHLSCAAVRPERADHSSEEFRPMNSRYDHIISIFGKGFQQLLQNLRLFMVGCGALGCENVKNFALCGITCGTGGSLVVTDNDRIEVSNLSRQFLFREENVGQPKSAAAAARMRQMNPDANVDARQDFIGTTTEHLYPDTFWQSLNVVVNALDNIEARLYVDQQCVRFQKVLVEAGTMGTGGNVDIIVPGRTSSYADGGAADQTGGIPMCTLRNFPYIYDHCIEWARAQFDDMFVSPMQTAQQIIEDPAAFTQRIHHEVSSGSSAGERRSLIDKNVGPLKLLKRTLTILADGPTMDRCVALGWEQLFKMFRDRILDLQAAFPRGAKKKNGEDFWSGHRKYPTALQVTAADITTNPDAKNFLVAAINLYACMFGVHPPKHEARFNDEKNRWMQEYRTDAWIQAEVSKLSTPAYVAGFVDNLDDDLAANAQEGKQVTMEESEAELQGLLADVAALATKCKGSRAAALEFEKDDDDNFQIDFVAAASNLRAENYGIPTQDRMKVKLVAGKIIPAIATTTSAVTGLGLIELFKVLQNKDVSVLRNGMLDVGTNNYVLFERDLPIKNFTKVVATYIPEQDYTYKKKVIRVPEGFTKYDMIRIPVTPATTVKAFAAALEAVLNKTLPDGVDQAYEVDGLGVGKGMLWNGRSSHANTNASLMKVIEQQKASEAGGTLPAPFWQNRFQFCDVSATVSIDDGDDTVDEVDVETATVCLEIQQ
# [3] = target: AMP-activated protein kinase, AMPK (Homo sapiens) (UniProt P54646+O43741+P54619+Q9UGJ0+Q9Y478+Q13131+Q9UGI9); test: AMP-dependent Kinase enzyme assay. An in vitro enzyme assay that detects ADP turnover that is directly proportional to AMPK activity. This uses naive AMPK that is activated during the assay with MK-8722; type: functional; details: 30 µM
# [4] = target: Sialic acid-binding Ig-like lectin 9 (Homo sapiens) (UniProt Q9Y336); test: Hs-Siglec9 ALPHAscreen SOP 20170721; details: 10 µM
# Chain of Sialic acid-binding Ig-like lectin 9 (Homo sapiens) (Q9Y336 whole entry): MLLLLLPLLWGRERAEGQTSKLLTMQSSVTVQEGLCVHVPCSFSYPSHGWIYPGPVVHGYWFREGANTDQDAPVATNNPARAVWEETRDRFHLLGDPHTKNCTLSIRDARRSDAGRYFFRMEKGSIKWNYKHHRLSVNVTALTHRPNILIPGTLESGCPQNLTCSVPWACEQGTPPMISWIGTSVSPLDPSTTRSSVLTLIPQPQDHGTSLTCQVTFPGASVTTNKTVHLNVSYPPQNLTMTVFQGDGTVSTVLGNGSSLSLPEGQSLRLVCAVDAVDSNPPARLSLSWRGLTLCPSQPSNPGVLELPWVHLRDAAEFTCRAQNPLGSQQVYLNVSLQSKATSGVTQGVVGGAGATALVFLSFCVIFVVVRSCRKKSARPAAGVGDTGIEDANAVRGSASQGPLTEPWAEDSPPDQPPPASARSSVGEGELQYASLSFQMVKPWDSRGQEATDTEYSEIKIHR
# Trypanosoma cruzi = test: Trypanosoma cruzi phosphomannomutase and mannose-1-phosphate guanylyltransferase assay; type: functional; details: 10 µM
# [5] = target: T2, Arginase-2, mitochondrial (Homo sapiens) (UniProt P78540); test: in vitro enzyme assay to detect the production of urea directly proportional to the activity of Arginase II; type: functional; details: 33.3 µM; also: in the data most compounds retested in dose-response had high values
# T2 sequence (whole entry): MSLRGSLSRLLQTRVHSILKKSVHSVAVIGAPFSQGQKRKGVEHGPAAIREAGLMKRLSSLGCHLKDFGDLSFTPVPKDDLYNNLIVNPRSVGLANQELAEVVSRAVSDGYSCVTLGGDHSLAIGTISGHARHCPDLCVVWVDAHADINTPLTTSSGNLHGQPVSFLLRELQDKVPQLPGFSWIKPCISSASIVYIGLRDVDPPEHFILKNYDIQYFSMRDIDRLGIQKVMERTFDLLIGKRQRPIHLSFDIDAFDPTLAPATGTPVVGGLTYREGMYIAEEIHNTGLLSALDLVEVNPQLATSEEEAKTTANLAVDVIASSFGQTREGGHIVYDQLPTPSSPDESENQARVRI
# [6] = target: T3, Proteasome subunit beta (Trypanosoma cruzi) (UniProt O96673); test: Trypanosoma cruzi proteasome chymotrypsin-like activity (TcProtChymo) assay.; also: in the data most compounds retested in dose-response had high values; type: functional; details: 9.37 µM
# T3 sequence (whole entry): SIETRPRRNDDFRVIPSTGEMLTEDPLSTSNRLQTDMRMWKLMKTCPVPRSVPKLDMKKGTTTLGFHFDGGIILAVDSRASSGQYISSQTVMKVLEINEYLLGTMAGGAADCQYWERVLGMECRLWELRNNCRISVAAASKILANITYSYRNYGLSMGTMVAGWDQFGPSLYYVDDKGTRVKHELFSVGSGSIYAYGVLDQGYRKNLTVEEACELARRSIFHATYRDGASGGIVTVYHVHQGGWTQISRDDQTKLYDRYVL
# Homo sapiens = species on record: Homo sapiens; test: To identify inhibition of the IFN signalling (Jak-Stat) pathway via expression of an eGFP reporter gene under the control of an IFN-stimulated response element (ISRE) containing MxA promoter.; type: functional; details: 30 µM
# [7] = target: T4, Tyrosyl-tRNA synthetase, putative (Trypanosoma cruzi (strain CL Brener)) (UniProt Q4DSP6); test: Trypanosoma cruzi tyrosyl tRNA synthetase (TcYRS) _High Tyrosine SOP; type: functional; details: 30 µM; also: in the data most compounds retested in dose-response had high values
# T4 sequence (whole entry): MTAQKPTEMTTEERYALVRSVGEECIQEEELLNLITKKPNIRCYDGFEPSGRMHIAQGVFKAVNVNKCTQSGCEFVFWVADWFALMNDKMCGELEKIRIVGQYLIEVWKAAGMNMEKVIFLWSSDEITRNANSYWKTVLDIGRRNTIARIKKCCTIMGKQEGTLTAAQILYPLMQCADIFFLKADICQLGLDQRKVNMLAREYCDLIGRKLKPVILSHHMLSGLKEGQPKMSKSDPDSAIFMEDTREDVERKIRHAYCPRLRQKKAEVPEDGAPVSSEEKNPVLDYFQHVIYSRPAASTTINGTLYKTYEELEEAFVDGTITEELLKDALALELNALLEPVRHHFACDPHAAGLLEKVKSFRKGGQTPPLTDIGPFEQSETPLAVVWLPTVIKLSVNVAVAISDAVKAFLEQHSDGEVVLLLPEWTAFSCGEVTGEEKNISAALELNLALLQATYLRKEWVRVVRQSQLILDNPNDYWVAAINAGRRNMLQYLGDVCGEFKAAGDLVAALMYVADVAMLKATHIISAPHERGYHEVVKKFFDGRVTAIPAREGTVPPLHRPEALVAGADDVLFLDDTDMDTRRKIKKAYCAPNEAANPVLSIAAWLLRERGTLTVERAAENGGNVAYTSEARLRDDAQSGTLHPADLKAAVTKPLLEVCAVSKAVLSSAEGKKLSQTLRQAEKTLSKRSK
# [8] = target: T4, Tyrosyl-tRNA synthetase, putative (Trypanosoma cruzi (strain CL Brener)); test: Trypanosoma cruzi tyrosyl tRNA synthetase (TcYRS) SOP; type: functional; details: 30 µM
# [9] = target: Chromo domain-containing protein 1 (Saccharomyces cerevisiae (strain ATCC 204508 / S288c) (Baker's yeast)) (UniProt P32657); test: ScCHD-1 Enzyme Inhibition Assay; type: functional; details: 30 µM; also: in the data most compounds retested in dose-response had high values
# Chain of Chromo domain-containing protein 1 (Saccharomyces cerevisiae (strain ATCC 204508 / S288c) (Baker's yeast)) (P32657 whole entry, the tested form may be a part): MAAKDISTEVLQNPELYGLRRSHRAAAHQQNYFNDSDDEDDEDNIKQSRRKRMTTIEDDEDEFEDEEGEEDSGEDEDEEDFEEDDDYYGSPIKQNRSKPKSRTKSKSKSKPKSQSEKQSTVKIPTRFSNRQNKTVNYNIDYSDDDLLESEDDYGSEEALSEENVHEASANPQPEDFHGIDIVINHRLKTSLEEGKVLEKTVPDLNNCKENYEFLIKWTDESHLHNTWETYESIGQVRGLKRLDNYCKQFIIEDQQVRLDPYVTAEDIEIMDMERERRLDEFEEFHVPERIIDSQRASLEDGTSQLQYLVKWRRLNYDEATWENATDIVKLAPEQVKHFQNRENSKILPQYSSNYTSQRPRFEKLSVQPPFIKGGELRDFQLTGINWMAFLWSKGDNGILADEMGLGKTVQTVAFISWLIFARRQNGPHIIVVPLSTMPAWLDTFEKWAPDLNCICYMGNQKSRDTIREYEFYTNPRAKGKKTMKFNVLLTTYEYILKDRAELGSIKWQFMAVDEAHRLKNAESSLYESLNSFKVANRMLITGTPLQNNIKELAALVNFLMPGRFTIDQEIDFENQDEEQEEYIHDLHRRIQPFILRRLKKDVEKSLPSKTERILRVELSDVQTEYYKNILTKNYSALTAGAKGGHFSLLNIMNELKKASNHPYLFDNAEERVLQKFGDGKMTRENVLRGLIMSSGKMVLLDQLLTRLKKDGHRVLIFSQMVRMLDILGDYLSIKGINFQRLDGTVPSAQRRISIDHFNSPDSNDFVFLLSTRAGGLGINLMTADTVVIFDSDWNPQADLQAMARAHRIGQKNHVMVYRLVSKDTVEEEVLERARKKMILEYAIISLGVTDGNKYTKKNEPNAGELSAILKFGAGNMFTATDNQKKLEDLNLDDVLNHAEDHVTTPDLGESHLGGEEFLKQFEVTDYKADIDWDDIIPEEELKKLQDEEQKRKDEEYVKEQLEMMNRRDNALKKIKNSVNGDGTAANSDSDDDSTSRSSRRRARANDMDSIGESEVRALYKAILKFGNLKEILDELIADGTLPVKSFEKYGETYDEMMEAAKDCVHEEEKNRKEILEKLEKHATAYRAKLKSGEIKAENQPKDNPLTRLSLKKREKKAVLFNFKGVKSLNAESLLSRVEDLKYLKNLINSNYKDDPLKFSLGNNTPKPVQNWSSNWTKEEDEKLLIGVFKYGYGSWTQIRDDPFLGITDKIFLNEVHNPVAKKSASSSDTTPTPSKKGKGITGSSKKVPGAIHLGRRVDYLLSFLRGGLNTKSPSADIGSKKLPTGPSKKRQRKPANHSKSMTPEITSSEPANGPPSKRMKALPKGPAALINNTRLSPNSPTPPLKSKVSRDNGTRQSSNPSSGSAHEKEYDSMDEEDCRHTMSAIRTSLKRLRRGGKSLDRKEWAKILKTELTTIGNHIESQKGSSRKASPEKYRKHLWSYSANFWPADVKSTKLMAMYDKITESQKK
SMILES,Percent Effect [1] [%],Percent Effect [2] [%],Percent Effect [3] [%],Percent Effect [4] [%],Percent Effect (Trypanosoma cruzi) [%],Percent Effect [5] [%],Percent Effect [6] [%],Percent Effect (Homo sapiens) [%],Percent Effect [7] [%],Percent Effect [8] [%],Percent Effect [9] [%]
CCc1nnc2n1CCN(C(=O)c1cc(Br)c[nH]1)C2,-5.48,23.4,-0.82,9.55,8.05,-1.78,13,-20.8,9.71,19.5,-10.3
Cc1csc(N2CCN(C(=O)Cc3ccsc3)CC2)n1,-6.47,21.6,-0.587,9.11,7.26,3.21,20.9,5.74,10.3,30.9,-10.7
Cc1nccn1-c1nccnc1C1CCN(Cc2ccc(F)cc2)CC1,-2.09,21.3,4.62,-5.84,5.91,-2.56,15.2,7.46,4.25,16.7,-4.22
N#Cc1ccccc1OCCN1CCCCC1Cn1cncn1 (stereo unspecified),-2.06,5.41,-28.6,8.52,5.94,-5.61,3.78,-11.9,12.3,16.1,-11.1
CSCCCN1CCCC1c1noc(C)n1 (stereo unspecified),-0.0492,13.2,-11.1,-5.04,6.39,8.43,23.7,19.4,14.2,21.9,-9.94
CN1C(=O)C[C@@H]2[C@@H]1CCN2S(=O)(=O)Cc1ccccc1,2.57,2.74,4.04,13.8,-0.595,2,2.83,1.27,3.12,3.7,6.94
Cc1nn(C)c(C)c1C1CCCN1CC(=O)NC(C1CC1)C1CC1 (stereo unspecified),-3.47,10.8,-8.63,11.2,4.25,-4.01,-3.06,4.1,5.42,11.1,-9.75
CCCc1cc(=O)[nH]c2nnc(SCC(=O)NCc3ccc(C)cc3)n12,-0.143,13.7,-0.135,6.56,3.33,13.6,20.2,16.9,6.45,17.5,-7.5
COc1ccc(C2CCCN2C(=O)CCNc2ncccn2)cc1 (stereo unspecified),-2.77,0,-2.54,0.524,-1.57,5,7.1,1.66,1.07,-5,-1.55
Cc1ccc(CN2CCc3ncc(CNS(C)(=O)=O)n3CC2)o1,-0.0355,8.22,-1.38,6.78,-5.56,-1.6,15.3,16.8,7.29,16.1,-0.506
CNS(=O)(=O)c1cccc(CNc2nccc(C(F)(F)F)n2)c1,-0.353,16.2,14.6,-2.3,5.19,-1.6,15.1,46.9,-0.493,16.1,-15.9
